# Data as given in PubChem BioAssay AID1508600 (Functional Genomics Laboratory (NCATS/FGL), 2020).
# Among all 53,000 sequences or so, about 3,700 (7%) were called active. The sample as a whole holds a higher share of actives than the screen did. Unmarked numbers belong to inactive results.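 How the source made its calls: active means gene knockdowns whose robust z-score for IL-1 alpha signal is at least 2 or at most -2, so actives lie on both sides; inactive means the rest.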
# Experiment: Components of the Cytosolic LPS Sensing Pathway: Gene Identification via Genome-wide siRNA Screen;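 further: robust z of the log signal after scaling to non-targeting control siRNA wells of the plate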
# Conditions: RAW264.7 macrophages, IL-1a HTRF, actives lie on both sides, screened at 100 nM (by protocol), cells primed 5 h with Pam3CSK4 first
# Procedure, shortened: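 Supernatant IL-1a by HTRF from RAW264.7 cells primed with Pam3CSK4 (5 hours) and transfected with LipidA (24 hour) after 48h siRNA knockdown at 100 nM; cell viability checked with CellTiter-Glo.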
row,Sequence,z-score
1,GGAACUGAAGGGCAAUAUCTT against Kifc5b,1.99
2,GCUGAUGGUAAAUUCACAGTT against Serpinb3c,-1.01
3,CCUGAAUUAUGUGUAACUUTT against Ywhab,-0.819
4,GCAUGAAUUUUGCACGGACTT against Rad18,1.04
5,GGCGGAUUGAAUAAGAAGGTT against Pfn2,-0.517
6,GGAGAAUUGUUUUUACCAGTT against Bbox1,0.13
7,GGCGGACAGAAAUUAUAGATT against Tnpo3,3.19 (active)
8,GCGCAAUGACGAUAAACUCTT against Sema3f,0.534
9,GGAAUUCAGCUUUGUGCAATT against Asl,0.764
10,GGACUGACUCUUUUUUAACTT against Uba3,-0.697
11,GGAGUAUUCAACAUUUGUATT against Trim11,-0.523
12,GGACCUUGAGAUAUCUUUUTT against D130020L05Rik,-0.361
13,CCACCAUCGGUUGUUAGUUTT against Actg1,1.81
14,CCAGUUGACAGGUUUGAUCTT against Habp4,-0.255
15,GCUUUUCAUACCUGUUUCCTT against 9930111J21Rik2,-0.227
16,GGAAACACUUGAACAAAGATT against Tph2,0.518
17,CCUCGAGUGGUUGGAUAAGTT against Vps25,-2 (active)
18,GGUCUCAAUCAGAGUUACATT against Zfp324,-0.936
19,GGAUUUAGCUAAGAGAGGGTT against Zmat3,-0.125
20,GGACACUUACGUCAUCGAGTT against Rtca,-0.814
21,GCAAGCACGUCAGAAUCUCTT against Pln,2.32 (active)
22,GGAAAAUUAAUAGCACAAGTT against Acot13,0.0633
23,GGCUGGAUACUCAGUGCUATT against Abhd16b,6.41 (active)

row,Sequence,z-score
1,GGAUCCGUGAAUGUAGUCATT against Rapgef4,-0.793
2,GGAUAGAGCACAGAUCCAGTT against St8sia5,2.38 (active)
3,GGUUGAUGGGAAAACAAUATT against Rab11a,-0.6
4,CGGAACUCUGCCACAAGUUTT against Zfp36,1.27
5,GCAGGAUUUUCACCAACAGTT against Gh,-0.215
6,GCUGAUCGCUUUGAUUCGATT against Fkbp11,-0.495
7,CCACAAGAUUGUUUCAGAATT against Lingo4,0.216
8,CCCUCACUAUAACACUAUUTT against Six5,-0.418
9,GGCUCAAAAGUCUUGGGACTT against Hells,0.31
10,GGACCUGUAUUCACACCUUTT against Wdr61,0.0931
11,GGCAGAAAGAAAUUGAGAATT against Trim42,-0.655
12,GGACGAUUUAAGGAUUUUUTT against Dcun1d1,-2.4 (active)
13,GGAACUAUAUACGAUGAUGTT against Usp8,-0.316
14,CCACCUCAAGUCAAAGACUTT against Cggbp1,-0.445
15,GGAAGUAUGAAAUUAUCAGTT against Car12,0.0371
16,GGUGGAGAUUGUUUGUAAATT against Lratd1,1.56
17,GGUGUGUUUUAUGUGUCCCTT against Ctif,2.62 (active)
18,GGCUGGCAUCACCAUCAAATT against Kit,0.429
19,GGAUUUGAACUCAGAUGUUTT against A430057M04Rik,2.15 (active)
20,GGAGAAAGACAUCAGAAAGTT against Rdh16f2,0.942
21,GGUCCAACGAUAUGUUGACTT against Cyp2c67,1.27
22,GGUUUUCAAAUGUCUAUCATT against Pithd1,2.37 (active)
23,GCUGAAGUAGGGUUUAUUATT against Gdap10,0.786

row,Sequence,z-score
1,CCUGAAAGAAAAGAAGGACTT against Ptms,0.107
2,GGUGCUCACGUUUUUCUUATT against B3galnt1,0.348
3,CCUGCUCUCCUCAUUAUGUTT against Rnls,-0.115
4,GCAUUACUUUAAGCCAUAUTT against Rbl1,3.57 (active)
5,GCCUGUAAGGAGAAUCAGCTT against Car4,0.684
6,CCUCACUGUGGUAACAUUATT against Olfr452,1.84
7,GCUCGUACAUCUAUGGCUATT against Psmb6,-0.633
8,GCAACAUCCAGGCUUGCCUTT against Tmem107,-0.874
9,GGACUAUCUUUAUGAUGUGTT against Ush1c,-0.164
10,CUCAGAUAUUCUUUUCCCATT against Olfr142,-1.25
11,GGUGAAGCAUCAGUGACAATT against Ubxn4,0.734
12,GGUUGUGCAACACAGCUCUTT against Olfr218,-2.31 (active)
13,GGAAGUUAAGCAUAGUUUCTT against Flrt3,1.15
14,GCCUUCAAGCCAAAGAUAGTT against Lin54,-0.582
15,AACCAGUCCUUGAAAAGAGTT against Olfr128,-1.01
16,GGAGGUAGGAAUAUGACUUTT against Klrb1c,0.0825
17,GCAUCCCAGAUAUUGAGCATT against Arrdc1,2.52 (active)
18,GGAACCUACCUCACCUUUGTT against Fscn3,-0.749
19,GCCUUCUUGAACUGAAAGATT against Spc24,-2.04 (active)
20,GCAAGAUUUAUCCCAGUCGTT against Rnf2,-1.83
21,GGCUGGACACUGAGAAAAATT against Adcy4,1.63
22,GGACCAGGAUAGGACCAAUTT against Avpr2,2.33 (active)
23,GGUAUUUAGUAAACACCCATT against Edar,0.413
